# A selection: hits, their analogues and other compounds. The true share with any hit is near 0.4%.
# Rab2 wt GTP = changes GTP binding to wildtype dog Rab2A, up or down | P61105 | GST-Rab2 wt beads, Bodipy-GTP binding, flow cytometry | GTP binding activity, % at 10 µM | actives 0.19% (n = 190,000);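 active means GTP binding activity at least 20 points away from 100%, either lowered or raised; inconclusive means signal likely due to the compound's own green fluorescence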;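 further: 0% = beads with excess unlabeled GTP and 100% = no-compound control corrected for plate trend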
# Rab7 wt GTP bind = alters GTP binding to wildtype dog Rab7; actives 0.055% (n = 190,000); GST-Rab7 beads, fluorescent GTP binding, flow cytometry; actives lie on both sides; untreated = 100%, excess cold GTP = 0%; GTP binding activity (percent of control), % at 10 µM; AID 758;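 active means fluorescent GTP binding to Rab7 beads changed by at least 20 points from the 100% baseline, either direction, mostly lower; inconclusive means compound itself probably fluorescent, or too few beads counted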;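 further: median green fluorescence of bound Bodipy-FL-GTP per Rab7 bead population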
# Cdc42 wt GTP = modulators (inhibitors or activators) of GTP binding to human Cdc42 wildtype. P60953. GST-Cdc42 beads, Bodipy-GTP binding, flow cytometry; actives lie on both sides. percent activity (GTP binding), % at 10 µM. actives 0.2% (n = 190,000);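 active means percent activity GTP binding at least 20 points away from the 100% baseline, either down as inhibitor or up as activator; inconclusive means compound flagged as likely green fluorescent from well-wide comparison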;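 further: median bead fluorescence of bound Bodipy-FL-GTP at 100 nM; 0% = excess unlabeled GTP control and 100% = no compound control; below 100% means less GTP binding so inhibitor and above means activator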
# Target sequence (P60953 whole entry, looked up): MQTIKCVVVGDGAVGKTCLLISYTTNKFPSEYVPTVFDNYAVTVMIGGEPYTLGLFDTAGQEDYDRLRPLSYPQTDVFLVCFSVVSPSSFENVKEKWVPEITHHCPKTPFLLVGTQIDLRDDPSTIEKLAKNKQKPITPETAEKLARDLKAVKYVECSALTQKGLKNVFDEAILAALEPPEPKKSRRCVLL
# Rac1 wt modul = human Rac1 wildtype GTP binding, inhibitors and activators | P63000 | GST-Rac1 beads, fluorescent GTP binding, flow cytometry; actives lie on both sides; 0 = cold GTP competed, 100 = untreated | GTP binding activity (% of control), % at 10 µM | actives 0.27% (n = 190,000) | AID 757;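 active means GTP binding activity at least 20 points away from the 100% control level, either lower or higher; inconclusive means compound flagged as likely green fluorescent, judged across all proteins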
# Rac1 act GTP bind = human Rac1 activated mutant GTP binding change | P63000 | GST-Rac1 activated beads, fluorescent GTP binding, flow cytometry; actives lie on both sides; 100% means binding = to untreated wells | percent activity (GTP binding), % at 10 µM | actives 0.11% (n = 190,000) | AID 764;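 active means GTP binding at least 20 percentage points away from the 100% baseline, in either direction, so actives lie on both sides; inconclusive means Compound likely fluorescent itself, or too few beads counted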
# HRas wt GTP bind = modulators of GTP binding to human HRas wildtype; actives 0.14% (n = 190,000); P01112; GST-Ras wt beads, Bodipy-FL-GTP binding, flow cytometry; actives lie on both sides; GTP binding activity, % at 10 µM;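 active means GTP binding activity at least 20% away from the 100% baseline, either lowered as inhibitor or raised as activator; inconclusive means flagged as likely green fluorescent, judged across all proteins in the well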;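 further: 0% = unlabeled GTP competition control and 100% = no-compound control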
# Target sequence (P01112 whole entry, looked up): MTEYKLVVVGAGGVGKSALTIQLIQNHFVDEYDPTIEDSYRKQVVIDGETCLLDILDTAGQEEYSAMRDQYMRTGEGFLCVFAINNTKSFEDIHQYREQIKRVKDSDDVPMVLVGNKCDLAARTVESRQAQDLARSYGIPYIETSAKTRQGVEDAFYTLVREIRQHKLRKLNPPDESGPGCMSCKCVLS
# Active calls of the source: *; ? = inconclusive; nt = not tested or not shown; [ ] = another dose, or the depositor's remark.
SMILES,Rab2 wt GTP,Rab7 wt GTP bind,Cdc42 wt GTP,Rac1 wt modul,Rac1 act GTP bind,HRas wt GTP bind
COc1ccc(C(=O)N[C@H](C(=O)OCc2cc(=O)oc3cc(C)ccc23)C(C)C)cc1,31*,20*,33*,33*,33*,37*
O=C(NCc1nnc(SCC(=O)N2CCCc3ccccc32)o1)c1c(F)cccc1Cl,101,98,97,97,96,94
CN(Cc1ccccc1)c1nc(N)c([N+](=O)[O-])c(Nc2cccc(F)c2)n1,99,98,101,103,101,101
COc1ccc(-c2nn3c(-c4ccccn4)nnc3s2)cc1OC,79*,86,82,74*,89,80
COc1cc2[nH]c(=S)nc(NCCC(C)C)c2cc1OC,59*,85,56*,52*,71*,64*
Cc1cc(C)c(C#N)c(SCc2ccccc2)n1,101,96,100,104,98,99
Cn1c(N2CCOCC2)nc(-c2ccccc2)c1-c1ccccc1,100,100,101,100,98,99
CCCN(CC1CC1)C(=S)Nc1ccc(Oc2ccccc2)cc1,99,99,79*,102,101,99
COc1ccc2c(C)cc3nncn3c2c1,89,88,89,79*,87,81
COc1ccc(C(=O)Nc2nc3ccccc3[nH]2)cc1S(=O)(=O)N1CCOCC1,77*,82,78*,82,90,80
O=C(O)C1CCCN1C(=O)OCc1ccccc1 (stereo not drawn),122*[activator],120*[activator],128*[activator],139*[activator],121*[activator],121*[activator]
Cc1cccc(C)c1NC(=S)N1CCC(c2ccccc2)C1 (stereo not drawn),99,103,97,101,99,97
Cn1c(NCc2ccccc2)nc2c1c(=O)n(Cc1ccc(Br)cc1)c(=O)n2C,103,102,98,100,98,100
CCCCn1c(O)c(N=NC(=O)c2ccccc2NS(=O)(=O)c2cccs2)c2ccccc21,81,91,82,81,78*,86
O=C(COc1ccccc1)N/N=C/c1ccc2c(c1)OCO2,86,93,89,91,87,88
Cc1cc(C)n2ncc(C(=O)O)c2n1,80,92,78*,92,94,82
COc1ccc(-c2nn3c(-c4ccco4)nnc3s2)cc1OC,71*,88,68*,70*,82,68*
O=C(O)C1=C[C@H](c2ccc(Br)cc2)C[C@H](OCc2ccc(CO)cc2)O1,74*,94,71*,75*,69*,78*
O=C(CSc1nccn1Cc1ccccc1)Nc1nccs1,103,102,103,105,99,103
Fc1cccc(Cl)c1-c1nnc2ccc(C(F)(F)F)cn12,99,107,99,98,97,98
O=C(Cn1cnc2c(nnn2Cc2ccccc2F)c1=O)NCC1CCCO1 (stereo not drawn),126*[activator],109,118,120*[activator],104,109
O=C1CC(c2ccc(F)cc2)Sc2ccccc2N1 (stereo not drawn),106,111,116,129*[activator],109,114
CCc1ccc(NC(=O)C(C)OC(=O)C2CCC(=O)N2)cc1 (stereo not drawn),99,100,103,104,99,100
COC(=O)c1ccc(C2OCC(C)(C)CO2)cc1,102,107,96,100,93,95
O=C(CCN1CCCCC1)c1ccc2c(c1)OCCO2,103,103,105,108,102,103
SMILES,Rab2 wt GTP,Rab7 wt GTP bind,Cdc42 wt GTP,Rac1 wt modul,Rac1 act GTP bind,HRas wt GTP bind
Oc1ccc(C2=Nn3c(nnc3-c3ccco3)SC2)cc1O,47*,70*,49*,51*,65*,47*
Cc1cccc(OCC(=O)N2CCN(C(=O)c3ccco3)CC2)c1,97,95,98,98,96,94
COc1ccc(CN2C(=O)/C(=C/c3ccc(-c4ccc(Cl)c(C(=O)O)c4)o3)SC2=S)cc1,79*,84,75*,76*,76*,73*
COc1ccccc1Nc1nc(-c2c(C)nc3ncccn23)cs1,62*,82,66*,63*,79*,62*
O=C(O)c1cc(-c2ccc(/C=C3/SC(=S)N(Cc4ccccc4)C3=O)o2)ccc1Cl,78*,89,76*,74*,77*,80
O=C(CSc1n[nH]c(=O)n1C1CC1)NCc1ccccc1Cl,94,99,97,100,94,96
N=c1c(C(=O)NCc2ccco2)cc2c(=O)n3ccccc3nc2n1CCc1ccccc1,75*,91,80,72*,87,77*
CCOC(=O)c1cc2c(N)c(C(=O)c3ccc(Br)cc3)sc2[nH]c1=O,71*,90,71*,64*,79*,74*
O=C(NC1CCCCC1)c1noc2c1CCCCC2,110,105,114,120*[activator],102,109
COc1cccc(CC2(CO)CCCN(CC3=Cc4cc(Cl)ccc4OC3)C2)c1 (stereo not drawn),97,103,92,97,92,96
O=C1Nc2ccc(Br)cc2C12NNc1ccccc1O2 (stereo not drawn),83,96,79*,84,89,82
N#CC(C#N)=C1C=CC=CN1/C(=C\c1ccccc1)C(=O)c1cccs1,95,99,81,98,90,96
COc1cccc(Nc2ccccc2C(=O)O)c1,125*[activator],127*[activator],130*[activator],138*[activator],126*[activator],120*[activator]
Cc1ccc(Nc2n[nH]c(C)c2[N+](=O)[O-])c(C)c1,192*[activator],?,116,111,?,154*[activator]
COc1ccc(-c2nnc3n2N=C(C)CS3)cc1OC,93,94,95,89,91,93
Cc1ccc(C)c(NC(=O)CN(C)C(=O)c2nn(C)c(=O)c3ccccc23)c1,101,100,97,96,97,96
O=C(CCc1ccccn1)N1CCCC(CNS(=O)(=O)c2cccs2)C1 (stereo not drawn),62*,62*,61*,54*,53*,60*
COc1ccc(C)cc1NC(=O)COC(C)=O,108,103,120*[activator],137*[activator],107,105
O=C(NC(=S)Nc1ccc(S(=O)(=O)Nc2nccs2)cc1)c1ccc(F)cc1,96,97,98,99,95,96
